Compounds without any hit were thinned out: in the full panel of roughly 83,000, 20% have a hit.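 Each cell line was grown in a 96-well plate and treated with one concentration of compound for 48 hours. Values below 10 were considered active.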 Values without a mark were called inactive. Active and inactive are the calls of the source.
Key:
Assay in all cases: NCI-60 one-dose screen, 48 h (100 = growth as untreated, 0 = no growth, -100 = all killed)
[1] = system: T-47D breast; conditions: 10 µM
[2] = system: BT-549 breast; conditions: 10 µM unless noted
[3] = system: MDA-MB-435 melanoma; conditions: 10 µM unless noted
[4] = system: SW-620 colon; conditions: 10 µM unless noted
[5] = system: MCF7 breast; conditions: 10 µM unless noted
[6] = system: HCT-116 colon; conditions: 10 µM unless noted
[7] = system: HCC-2998 colon; conditions: 10 µM unless noted
[8] = system: KM12 colon; conditions: 10 µM unless noted

`CCN(C(=O)c1ccc2c3c(cccc13)C=C2)c1ccccc1` showed a growth [1] of 96%, a growth [2] of 107% and a growth [3] of 90.9%. The growth [4] was 111%, the growth [5] was 109% and the growth [6] was 97.8%. The growth [7] was 123% and the growth [8] was 118%.
In the case of `Cc1cc(NS(=O)(=O)c2ccc(NC(=O)COc3ccc(-c4cc5ccccc5[nH]4)cc3)cc2)no1`, the growth [1] is reported as -19.8% (active), the growth [2] is reported as 11.9% and the growth [3] is reported as -11.9% (active). For the same compound, the growth [4] was 15.9%, the growth [5] was 1.1% (active) and the growth [6] was 2.8% (active). The growth [7] was -1.25% (active) and the growth [8] was 10.3%.
`FCOC(C(F)(F)F)C(F)(F)F` was tested, and the growth [1] was 97.9%, the growth [2] was 103% and the growth [3] was 103%. The growth [4] was 101%, the growth [5] was 101% and the growth [6] was 103%. The growth [7] was 104% and the growth [8] was 103%.
With `Nc1nc(N)c(C=Nc2ccc(Br)cc2)c(Nc2ccc(Br)cc2)n1` the growth [1] was 76.8%, the growth [2] was 69.3% and the growth [3] was 84.7%. It also gave a growth [4] of 99.7%, a growth [5] of 72.7% and a growth [6] of 78.5%. For the same compound, the growth [7] was 83.5% and the growth [8] was 86.3%.
With `C=CC(=O)N1CC2(CCC(n3nc(-c4ccc(Oc5ccccc5)cc4)c4c(N)ncnc43)CC2)C1` the growth [1] was 14.6%, the growth [2] was -69.3% (active) and the growth [3] was -81.1% (active). For the same compound, the growth [4] was 0.371% (active), the growth [5] was 1.86% (active) and the growth [6] was -82.7% (active). For the same compound, the growth [7] was -77.8% (active) and the growth [8] was -29.1% (active).
For `COc1ccc2nc(-n3nc(C)cc3C)c(-n3nc(C)cc3C)nc2c1`, the growth [1] was 105%, the growth [2] was 104% and the growth [3] was 102%. For the same compound, the growth [4] was 107%, the growth [5] was 109% and the growth [6] was 96%. For the same compound, the growth [7] was 89.8% and the growth [8] was 116%.
For `CC(=O)Nc1ccccc1-c1n[nH]c(=O)[nH]c1=O`, the growth [1] was 97.5%, the growth [2] was 112% and the growth [3] was 97.9%. The growth [4] was 96.4%, the growth [5] was 101% and the growth [6] was 104%. The growth [7] was 116% and the growth [8] was 105%.
`O=c1[nH]c(=S)[nH]c(=O)n1Cc1cccc2ccccc12` showed a growth [1] of 99.5%, a growth [2] of 107% and a growth [3] of 99.7%. It also gave a growth [4] of 103%, a growth [5] of 80.9% and a growth [6] of 102%. For the same compound, the growth [7] was 86.5% and the growth [8] was 105%.
With `COc1cc(C2C3=C(COC3=O)N(CCO)c3cc4c(cc32)OCO4)cc(OC)c1O` (stereo unspecified) the growth [1] was 35.3%, the growth [2] was 59.9% and the growth [3] was -39.6% (active). For the same compound, the growth [4] was 14.8%, the growth [5] was 19.6% and the growth [6] was 16.7%. The growth [7] was 28.4% and the growth [8] was 20.9%.
`COc1ccc(CSc2nc3cc(OC)c(OC)cc3c(=O)n2-c2ccc(Cl)cc2)cc1` was tested, and the growth [1] was 95.4%, the growth [2] was 100% and the growth [3] was 98%. For the same compound, the growth [4] was 99.2%, the growth [5] was 101% and the growth [6] was 98.4%. The growth [7] was 108% and the growth [8] was 102%.
For `COc1cc(/C=C2\C(=O)Nc3ccccc32)cc(OC)c1O`, the growth [1] was 49.6%, the growth [2] was 74.8% and the growth [3] was -25.3% (active). It also gave a growth [4] of 31.5%, a growth [5] of 30.8% and a growth [6] of 46.4%. For the same compound, the growth [7] was 78.8% and the growth [8] was 32.2%.
`O=C1CCC(N2Cc3c(C#CCCCNC(=O)c4cc5c(o4)C(=O)c4ccccc4C5=O)cccc3C2=O)C(=O)N1` (stereo unspecified) was tested, and the growth [1] was 7.33% (active), the growth [2] was -94.8% (active) and the growth [3] was -94.5% (active). For the same compound, the growth [4] was -34.7% (active), the growth [5] was -68.6% (active) and the growth [6] was -25.5% (active). The growth [7] was -64.1% (active) and the growth [8] was -1.98% (active).
`Cc1cccc2c(=O)c3c(sc12)c(NCCNCCO)nc1ccccc13` was tested, and the growth [1] was 44.8%, the growth [2] was 78.4% and the growth [3] was 7.39% (active). The growth [4] was -67% (active), the growth [5] was -69% (active) and the growth [6] was -70.6% (active). For the same compound, the growth [7] was -24.9% (active) and the growth [8] was 5.93% (active).
`Cc1ccc2c(N/N=C\c3ccco3)cc(C)nc2n1` gave a growth [1] of 37.4%, a growth [2] of 87.7% and a growth [3] of 36.6%. The growth [4] was 39.5%, the growth [5] was 71.8% and the growth [6] was 21.5%. The growth [7] was 65.4% and the growth [8] was 74.8%.
`CCCC1=NNC(=O)C1` showed a growth [1] of 101%, a growth [2] of 99.2% and a growth [3] of 98.5%. The growth [4] was 99.8%, the growth [5] was 96.3% and the growth [6] was 98.5%. For the same compound, the growth [7] was 119% and the growth [8] was 117%.
Compound `COc1ccc(C2SC(C)C(=O)N2CCc2cccs2)cc1OC` (stereo unspecified) has a growth [1] of 52.9%, a growth [2] of 76% and a growth [3] of 98.3%. For the same compound, the growth [4] was 102%, the growth [5] was 86.3% and the growth [6] was 78.4%. For the same compound, the growth [7] was 84% and the growth [8] was 96.3%.
With `COc1cccc(-c2ccc3c(c2)C2CCN(Cc4ccccc4)C3C2)c1` (stereo unspecified) the growth [1] was 76.3%, the growth [2] was 64.2% and the growth [3] was 9.08% (active). The growth [4] was 53.6%, the growth [5] was 60.1% and the growth [6] was 58.4%. For the same compound, the growth [7] was 83.5% and the growth [8] was 56.7%.
`Cc1nc2cc(Nc3nc(Nc4ccc(F)cc4)nc(N4CCN(C)CC4)n3)ccc2n1Cc1ccccc1` was tested, and the growth [1] was -10.7% (active), the growth [2] was -49.9% (active) and the growth [3] was 0.19% (active). The growth [4] was 15.6%, the growth [5] was 17.9% and the growth [6] was -16.3% (active). For the same compound, the growth [7] was -14.8% (active) and the growth [8] was 17%.
Compound `NC(=O)c1cccc(-n2ccc3cc(NC(=O)Nc4ccc(Cl)c(Cl)c4)ccc32)n1` has a growth [1] of 49.3%, a growth [2] of 65.8% and a growth [3] of 61%. The growth [4] was 94.2%, the growth [5] was 57.7% and the growth [6] was 71.9%. The growth [7] was 97.7% and the growth [8] was 55.5%.
In the case of `Nc1nc2c(s1)CCc1c-2c(Br)n(Cc2ccccc2)c1Br`, the growth [1] is reported as 34.3%, the growth [2] is reported as 93.7% and the growth [3] is reported as 95.6%. For the same compound, the growth [4] was 35.3%, the growth [5] was 78.4% and the growth [6] was 23.5%. It also gave a growth [7] of 102% and a growth [8] of 108%.
With `COc1ccc(-n2ncc3c2ccc2cc(S(=O)(=O)c4ccccc4)c(=O)n(C)c23)cc1` the growth [1] was 90.6%, the growth [2] was 67.8% and the growth [3] was 90.3%. The growth [4] was 97.5%, the growth [5] was 91% and the growth [6] was 78.3%. For the same compound, the growth [7] was 102% and the growth [8] was 88.8%.
`CCOC(=O)c1sc(NC(=O)CN2CCC(Cc3ccccc3)CC2)nc1C` was tested, and the growth [1] was 101%, the growth [2] was 104% and the growth [3] was 105%. It also gave a growth [4] of 95.8%, a growth [5] of 94.4% and a growth [6] of 81.5%. For the same compound, the growth [7] was 102% and the growth [8] was 106%.
With `COc1ccc(/C=C2\CN(Cc3cn(CCCNc4ccnc5cc(Cl)ccc45)nn3)C/C(=C\c3ccc(OC)c(OC)c3)C2=O)cc1OC` the growth [1] was 49.5%, the growth [2] was -56.1% (active) and the growth [3] was -28.9% (active). For the same compound, the growth [4] was -16.7% (active), the growth [5] was 36.9% and the growth [6] was -64.6% (active). For the same compound, the growth [7] was -87% (active) and the growth [8] was -64% (active).
For `COc1cc(-c2nc3ccccc3o2)cc(CN2CCN(c3ccccc3)CC2)c1O`, the growth [1] was 91.5%, the growth [2] was 55.3% and the growth [3] was -78% (active). For the same compound, the growth [4] was 94.3%, the growth [5] was 60.6% and the growth [6] was 56.4%. The growth [7] was 85.5% and the growth [8] was 49.8%.
For `COc1ccc(Nc2nc(NCCNc3ccnc4cc(Cl)ccc34)nc(N3CCOCC3)n2)cc1`, the growth [1] was 110%, the growth [2] was 83.7% and the growth [3] was 11.1%. It also gave a growth [4] of 27.2%, a growth [5] of 56.2% and a growth [6] of 41.8%. For the same compound, the growth [7] was 0.682% (active) and the growth [8] was 51.5%.
Work on `O=C1C=CC(=O)N1CCCCCCCCCCN1C(=O)C=CC1=O` yielded a growth [1] of 77.9%, a growth [2] of 101% and a growth [3] of 68.6%. The growth [4] was 4.62% (active), the growth [5] was 82.7% and the growth [6] was 32.9%. The growth [7] was 90.7% and the growth [8] was 86.2%.
With `O=C(N/N=C(\CS(=O)(=O)c1ccccc1)c1cc2ccccc2oc1=O)c1ccccc1` the growth [1] was 101%, the growth [2] was 104% and the growth [3] was 103%. The growth [4] was 105%, the growth [5] was 102% and the growth [6] was 112%. For the same compound, the growth [7] was 106% and the growth [8] was 108%.
`OC[C@@H](O)[C@@H](O)CO` gave a growth [1] of 103%, a growth [2] of 101% and a growth [3] of 100%. The growth [4] was 98.4%, the growth [5] was 99.9% and the growth [6] was 102%. For the same compound, the growth [7] was 102% and the growth [8] was 105%.
`CCCCc1ccc(NC(=O)C(F)(F)F)cc1` showed a growth [1] of 87.1%, a growth [2] of 87.7% and a growth [3] of 102%. The growth [4] was 101%, the growth [5] was 108% and the growth [6] was 106%. For the same compound, the growth [7] was 106% and the growth [8] was 97.3%.
In the case of `Cn1cc(C(=O)NCCC(=N)N)cc1NC(=O)CN=C(N)N`, the growth [1] is reported as 110%, the growth [2] is reported as 99.9% and the growth [3] is reported as 111%. It also gave a growth [4] of 106%, a growth [5] of 111% and a growth [6] of 92.6%. It also gave a growth [7] of 88.6% and a growth [8] of 104%.
`O=S(=O)(Nc1ncccn1)c1ccc(Nc2ccc3nnc(-c4ccncc4)n3n2)cc1` was tested, and the growth [1] was 101%, the growth [2] was 106% and the growth [3] was 108%. The growth [4] was 93%, the growth [5] was 104% and the growth [6] was 108%. For the same compound, the growth [7] was 111% and the growth [8] was 101%.
With `C=CC[P+](c1ccccc1)(c1ccccc1)c1ccccc1` the growth [1] was 16.5%, the growth [2] was 47.5% and the growth [3] was 32.3%. For the same compound, the growth [4] was 79.7%, the growth [5] was 27.2% and the growth [6] was 36.7%. The growth [7] was 51.7% and the growth [8] was 31.3%.

Source: PubChem BioAssay (NCI)
